Test results taken from PubChem BioAssay (NCI).
This is part of a sample that, as a whole, favours compounds with a hit. Of some 83,000 tested, about 20% had one in any assay.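 Single-concentration screen, 48 h exposure, 96-well plates. Endpoint: percent growth. Below 10 = active.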 Activity calls are given as the source filed them.

Columns and labels:
Test in all cases: NCI-60 one-dose screen, 48 h (100 = growth as untreated, 0 = no growth, -100 = all killed)
Conditions in all cases: 10 µM unless noted
[1] = system: DU-145 prostate
[2] = system: K-562 leukemia
[3] = system: MALME-3M melanoma
[4] = system: MDA-MB-231 breast
[5] = system: RXF 393 renal
[6] = system: SF-268 CNS
[7] = system: SF-295 CNS
[8] = system: SF-539 CNS
[9] = system: UACC-257 melanoma
[10] = system: M14 melanoma

Measured: growth

O=C(CSc1nc2ccccc2c(=O)n1-c1ccccc1)N/N=C/c1ccc(Oc2ccc(Cl)cc2)cc1
inactive: [1] 38.4% | [2] 61.2% | [3] 51.3% | [4] 49.2% | [5] 42% | [6] 87.1% | [7] 83.8% | [8] 68.5% | [9] 96.9% | [10] 48.8%

CCCCN1C(=O)/C(=c2\sc3n(c2=O)C2C(NN=3)N(CC)C(=O)N2CC)c2cccc(C)c21 (stereo not given)
active: [8] -7.82%
inactive: [1] 37.6% | [2] 15% | [3] 54.5% | [4] 60% | [5] 11.9% | [6] 56.2% | [7] 29.1% | [9] 89.4% | [10] 27%

CCCCCC[n+]1ccc(SCC(=O)n2ccc3ccccc32)c2ccccc21
inactive: [1] 94.1% | [2] 51.7% | [3] 91.4% | [4] 89.5% | [5] 113% | [6] 101% | [7] 82.2% | [8] 96.3% | [9] 100% | [10] 89%

CC(C)NC(=O)c1cc(-c2ccc(NC(=O)Nc3ccc(F)c(C(F)(F)F)c3)cc2)nc2cccnc12
inactive: [1] 100% | [2] 84.2% | [3] 123% | [4] 92.3% | [5] 81.9% | [6] 92% | [7] 86.2% | [8] 90.3% | [9] 101% | [10] 92.3%

O=C(CSc1nnc(-c2ccc(Cl)cc2)n1-c1ccccc1)Nc1ccccc1Cl
inactive: [1] 68.4% | [2] 67.1% | [3] 79.2% | [4] 44.8% | [5] 74% | [6] 81.5% | [7] 31.5% | [8] 52.1% | [9] 95.1% | [10] 78.2%

C#CCOc1ccc(-c2csc(NC(=O)C=C)n2)cc1NS(=O)(=O)c1cccc2c(N(C)C)cccc12
active: [2] 9.26% | [5] -6.3% | [8] 3.55%
inactive: [1] 44.6% | [3] 62.5% | [4] 31.7% | [6] 64.7% | [7] 66.8% | [9] 68.6% | [10] 31.9%

CN(C)c1ccc(/C=N/Nc2nc(N/N=C/c3ccc(N(C)C)cc3)nc(N3CCCCC3)n2)cc1
inactive: [1] 77.5% | [4] 68.6% | [5] 93.3% | [6] 105% | [7] 107% | [9] 104% | [10] 72.8%
active: [2] 3.08% | [3] -67.3% | [8] -12.3%

O=c1c2cc(-c3ccc(F)cc3F)ccc2n(Nc2ccccc2)c(=O)n1-c1cccc(C(F)(F)F)c1
inactive: [1] 26.6% | [6] 22% | [8] 18% | [10] 21.6%
active: [2] 6.95% | [3] -18.4% | [4] -5.2% | [5] 5.77% | [7] -2.47% | [9] -1.25%

COc1ccc(NC2=C(Br)C(=O)C(C)=C(C)C2=O)cc1OC
active: [2] -7.89%
inactive: [1] 109% | [3] 117% | [4] 33.3% | [5] 104% | [6] 95.3% | [7] 94.4% | [8] 101% | [9] 96% | [10] 104%

COc1ccc(/C(=N\NC(N)=S)c2ccc(Cl)cc2)cc1OC
inactive: [1] 37.5% | [2] 19% | [3] 30.8% | [4] 16.8% | [5] 25.1% | [6] 45% | [7] 13.4% | [8] 14.2% | [9] 42.9%
active: [10] -4.37%

CCCCCCNC(=O)Oc1ccc(/C(=C(/C)c2ccc(OC)cc2)c2ccc(OCCN3CCCCCC3)cc2)cc1
active: [2] 2.71% | [3] -34.9% | [4] 6.27% | [5] -8.34% | [7] -41.3% | [8] -59% | [9] 9.09% | [10] -63.5%
inactive: [1] 47.8% | [6] 60.3%

COc1cc(C(=O)c2cc(C(C)=O)c3ccc(C)cn23)cc(OC)c1OC
inactive: [1] 66.9% | [2] 19.2% | [3] 43.9% | [4] 55.2% | [5] 58.6% | [6] 61.3% | [8] 34.7% | [9] 76.7% | [10] 16.1%
active: [7] 7.71%

C#C[C@]1(O)CC[C@H]2[C@@H]3CC=C4c5sc(N(C)c6ccccc6)nc5CC[C@]4(C)[C@H]3CC[C@@]21C
inactive: [1] 95.4% | [3] 110% | [4] 98.6% | [5] 75.8% | [6] 88% | [7] 68.8% | [8] 48.7% | [9] 90.8% | [10] 54.3%
active: [2] 2.88%

CSc1ccc(C(=NNS(=O)(=O)c2ccc(C)cc2)c2ccc(Cl)cc2)cc1
inactive: [1] 108% | [2] 94.6% | [3] 89.9% | [4] 104% | [5] 101% | [6] 95.3% | [7] 96.9% | [8] 102% | [9] 100% | [10] 103%

Cn1cc(-c2nn3cc(-c4ccncc4)nc3s2)c2cc(F)ccc21
inactive: [1] 90.8% | [2] 19.7% | [3] 65.5% | [4] 63.3% | [5] 88% | [6] 94.8% | [7] 96.7% | [8] 87% | [9] 111% | [10] 93.4%

COc1ccc2c(c1)c(-c1nn3cc(-c4ccncc4)nc3s1)cn2C
inactive: [1] 93.9% | [2] 28.4% | [3] 89.9% | [4] 77% | [5] 83.2% | [6] 79% | [7] 75.3% | [8] 84% | [9] 116% | [10] 107%

CCc1cccc2c3c(sc12)C(c1ccc(F)cc1)C(C#N)=C(/N=C/c1ccc(Cl)cc1)O3 (stereo not given)
inactive: [1] 29% | [2] 10.5% | [3] 57.2% | [4] 30.3% | [6] 43.5% | [9] 69.4%
active: [5] -7.19% | [7] 6.46% | [8] -6.53% | [10] 9.94%

CC1=C(C)C(=O)C(Nc2cccc(C(=O)OC(C)(C)C)c2)=C(Cl)C1=O
inactive: [1] 103% | [2] 21.6% | [3] 94.4% | [4] 48.9% | [5] 103% | [6] 92% | [7] 105% | [8] 96.6% | [9] 91.4% | [10] 83.3%

COc1ccc(/C=N/NC(=O)CSc2nc(-c3cnccn3)cc(-c3cccs3)c2C#N)cc1OC
inactive: [1] 100% | [2] 95.5% | [3] 69.1% | [4] 50.1% | [6] 70.5% | [7] 83.1% | [8] 36.7% | [9] 91.7% | [10] 77.5%
active: [5] -12.9%

CN(C)c1cccc2c(S(=O)(=O)Nc3cccc(-c4csc(NC(=O)CCCCCN5CCN(CCO)CC5)n4)c3)cccc12
inactive: [1] 90.6% | [3] 55.9% | [4] 84.1% | [5] 66.7% | [6] 93.5% | [7] 60.5% | [8] 54.7% | [9] 78.3% | [10] 73.7%
active: [2] 7.77%

O=S(=O)(NCCCNc1nccc(-c2[nH]c(-c3ccccc3)nc2-c2ccc(F)c(O)c2)n1)c1cccc(F)c1
inactive: [1] 100% | [2] 49.3% | [4] 79.3% | [5] 100% | [6] 103% | [7] 85.2% | [8] 103% | [9] 23.4% | [10] 29.3%
active: [3] -2.58%

CC(=O)Nc1cc(N2CCOCC2)c2nc(NC(=O)c3[nH]c(C)c(Cl)c3Cl)sc2c1
inactive: [1] 58.1% | [2] 81.4% | [3] 54.7% | [4] 62.2% | [5] 19.2% | [6] 93.9% | [7] 50.8% | [8] 48.7% | [9] 84.8% | [10] 72.1%

CN(C)c1ccc(-c2cc(-c3c[nH]c4ccccc34)nc(N)c2C#N)cc1
inactive: [1] 49.2% | [2] 17.5% | [3] 64.4% | [4] 36% | [6] 52.3% | [7] 26.8% | [8] 37.5% | [9] 56.9%
active: [5] 2.37% | [10] -27.1%

Cc1csc(/N=C(N)/N=C(\N)c2cccc(Br)c2)n1
inactive: [1] 105% | [2] 57% | [3] 97.7% | [4] 96% | [5] 94.1% | [6] 91.7% | [7] 94.1% | [8] 92.6% | [9] 102% | [10] 86.6%

C#C[C@]1(O)CC[C@H]2[C@@H]3CC=C4c5sc(NCc6ccccc6)nc5CC[C@]4(C)[C@H]3CC[C@@]21C
inactive: [1] 71% | [3] 43.6% | [4] 48.4% | [6] 47.5% | [10] 21.4%
active: [2] 1.46% | [5] -36% | [7] -57.6% | [8] -39.9% | [9] -10%

CC1=Cc2ccccc2OC12C=Cc1ccccc1O2 (stereo not given)
inactive: [1] 119% | [2] 92.3% | [3] 98.7% | [4] 89.8% | [5] 97.8% | [6] 98.8% | [7] 97.2% | [8] 97.8% | [9] 114% | [10] 107%
